Measurements published in PubChem BioAssay (EPA / NIEHS).
Inconclusive results are not listed. Active and inactive are the calls of the source. How the source made its calls, unless noted: active means hit-call score of the fitted dose curve at least 0.9, where 1 is the maximum; inactive means score below 0.9.

What was measured:
[1] = ACEA_ER_80hr: ACEA Biosciences xCELLigence Real-Time Cell Analysis on Estrogen Receptor Agonism for Proliferation (AID 2282667; active means hit-call score of the fitted dose curve at least 0.9, where 1 is the maximum); conditions: T47D proliferation, impedance (xCELLigence), 80 h
In short: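 Cell-growth kinetics were measured by impedance in T47D cells treated continuously with compound (top 100 uM final, 1:4 steps, 8 points). Activity at 80 h was scored as signal gain over the DMSO baseline.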

[2] = ATG_CRE_CIS: Attagene CIS-FACTORIAL HepG2 Assay for human cAMP Responsive Element (CRE) binding protein 3 (AID 2282926); conditions: HepG2 CRE cis-reporter, Attagene multiplexed mRNA; actives raise or lower the signal
In short: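 Cells carrying cis-regulated reporter constructs respond through their own endogenous factors. After 24 h treatment, RNA is reverse-transcribed, amplified, labelled and sized by capillary electrophoresis; up- and down-regulation are both scored against vehicle.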

[3] = target: CCAAT/enhancer-binding protein beta (Homo sapiens) (UniProt P17676); assay: ATG_C_EBP_CIS: Attagene CIS-FACTORIAL HepG2 Assay for human CCAAT/Enhancer Binding Protein (C/EBP) beta (AID 2282927); conditions: HepG2 Attagene cis-factorial transcription factor reporter; actives raise or lower the signal
In short: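 Changes in reporter mRNA, rather than exogenous chimeric receptor activity, reflect native C/EBP signalling in transfected HepG2 cells dosed for 24 h; transcripts are detected by RT-PCR and capillary electrophoresis.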

[4] = ATG_CMV_CIS: Attagene CIS-FACTORIAL HepG2 Assay for human CMV (Internal Marker) (AID 2282928); conditions: HepG2 CMV promoter reporter, transcription factor profiling; actives raise or lower the signal;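 further: endpoint acts as a background internal control marker rather than a target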
In short: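 Fluorescence intensity of RT-PCR-derived reporter fragments, resolved by capillary electrophoresis, gives the signal. HepG2 liver cells bearing transfected cis-element reporters were treated 24 h; activity in either direction was fit relative to DMSO-treated controls.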

[5] = ATG_DR4_LXR_CIS: Attagene CIS-FACTORIAL HepG2 Assay for human Liver X Receptor (LXR), DR4 submotif (AID 2282929); conditions: HepG2 Attagene DR4 cis-reporter, mRNA transcription; actives raise or lower the signal
In short: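 Total RNA from 24 h-treated, MRTU-transfected HepG2 cells underwent reverse transcription, PCR, fluorescent primer extension and restriction digestion before capillary electrophoresis. Both increases and decreases in reporter signal were fitted against DMSO.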

[6] = target: Aryl hydrocarbon receptor (Homo sapiens) (UniProt P35869); assay: ATG_Ahr_CIS: Attagene CIS-FACTORIAL HepG2 Assay for human Aryl Hydrocarbon Receptor (Ahr) (AID 2282930); conditions: HepG2 AhR cis-factorial reporter transcription; actives raise or lower the signal
In short: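 HepG2, transient MRTU (cis) transfection, 24 h exposure. RNA → cDNA → PCR → 6-FAM primer extension → HpaI 2 h 37 C → CE. Fit: bidirectional, DMSO baseline.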

[7] = ATG_AP_1_CIS: Attagene CIS-FACTORIAL HepG2 Assay for human Activator Protein 1 (AP-1) (AID 2282931); conditions: HepG2 Attagene cis-factorial AP-1 reporter mRNA; actives raise or lower the signal
In short: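 HepG2, transient cis-reporter transfection; 24 h; readout RT-PCR/CE fluorescence; DMSO baseline, gain and loss fitted.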

[8] = ATG_BRE_CIS: Attagene CIS-FACTORIAL HepG2 Assay for human Bone Morphogenetic Protein (BMP) Response Element (BRE) (AID 2282933); conditions: HepG2 BMP response element reporter, Attagene transcription factor profiling; actives raise or lower the signal
In short: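 Gain- or loss-of-signal was derived by bidirectional fitting against DMSO controls. The signal came from reporter mRNA, measured by RT-PCR and capillary electrophoresis, in HepG2 cells transiently carrying multiple reporter units and dosed for 24 h.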

[9] = target: Retinoic acid receptor alpha (Homo sapiens) (UniProt P10276); assay: ATG_DR5_RAR_CIS: Attagene CIS-FACTORIAL HepG2 Assay for human Retinoic Acid Receptor Alpha (RARE), DR5 submotif (AID 2282934); conditions: HepG2 Attagene cis-factorial RARE DR5 reporter, mRNA; actives raise or lower the signal;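 on AC50: reporter responds to endogenous RAR alpha beta and gamma in HepG2 not RARA alone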
In short: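 HepG2, transient cis-reporter transfection, 24 h exposure. mRNA readout: RT-PCR, FAM label, HpaI cut, capillary electrophoresis. DMSO baseline, gain/loss fitting.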

[10] = target: Transcription factor E2F1 (Homo sapiens) (UniProt Q01094); assay: ATG_E2F_CIS: Attagene CIS-FACTORIAL HepG2 Assay for human E2F Transcription Factor 1 (AID 2282935); conditions: HepG2 Attagene cis-reporter, E2F reporter RNA transcripts; actives raise or lower the signal
In short: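 Gain or loss of reporter transcript, fitted against DMSO, reflects E2F1-driven transcription. Transiently transfected HepG2 dosed 24 h before RNA isolation. Quantified by fluorescent RT-PCR products separated by capillary electrophoresis.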

[11] = ATG_E_Box_CIS: Attagene CIS-FACTORIAL HepG2 Assay for human Enhancer Box (E-box) (AID 2282936); conditions: HepG2 E-box cis-reporter transcription, actives raise or lower the signal
In short: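 E-box-driven reporter transcripts measured in transiently transfected HepG2 after 24 h exposure: RNA reverse-transcribed, PCR-amplified, fluorescently labelled, digested and resolved by capillary electrophoresis. Gain or loss relative to DMSO.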

[12] = ATG_M_61_CIS: Attagene CIS-FACTORIAL HepG2 Assay for M61 Transcription Factor (Internal Marker) (AID 2282937); conditions: HepG2 Attagene CIS-FACTORIAL M61 internal marker reporter; actives raise or lower the signal
In short: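 Transfect HepG2 with MRTUs; dose 24 h; isolate RNA; reverse-transcribe with DNase I treatment; PCR-amplify, FAM-label and cut with HpaI for 2 h at 37 C; resolve by CE. Bidirectional fitting against DMSO.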

[13] = ATG_EGR_CIS: Attagene CIS-FACTORIAL HepG2 Assay for human Early Growth Response 1 (EGR1) (AID 2282938); conditions: HepG2 Attagene CIS-FACTORIAL EGR reporter mRNA; actives raise or lower the signal
In short: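 After a 24 h treatment of transiently transfected HepG2 cells, total RNA was reverse-transcribed and reporter sequences PCR-amplified, labelled and run on capillary electrophoresis. Reporters sit under cis-regulatory promoters sensing endogenous factors.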

[14] = ATG_M_19_CIS: Attagene CIS-FACTORIAL HepG2 Assay for M19 Transcription Factor (Internal Marker) (AID 2282939); conditions: HepG2 Attagene CIS-FACTORIAL M19 internal marker reporter; actives raise or lower the signal
In short: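 Following a 24 h exposure, RNA from transfected HepG2 cells was reverse-transcribed, PCR-amplified with reporter-specific primers, end-labelled with 6-FAM and HpaI-digested before capillary separation. Values represent gain or loss versus DMSO.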

[15] = ATG_ERE_CIS: Attagene CIS-FACTORIAL HepG2 Assay for Estrogen Response Element (ERE) (AID 2282940); conditions: HepG2 ERE cis-reporter, Attagene RNA transcript; actives raise or lower the signal
In short: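 HepG2, transient cis-reporter units, 24 h exposure. RNA isolated, oligo(dT) RT, reporter-specific PCR, FAM extension, HpaI cut, CE detection. Gain/loss-of-signal vs DMSO.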

[16] = ATG_Ets_CIS: Attagene CIS-FACTORIAL HepG2 Assay for human Erythroblast Transformation Specific (ETS) (AID 2282941); conditions: HepG2 ETS cis-reporter transcription, actives raise or lower the signal
In short: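 Multiplexed reporter transcript profiling: HepG2, 24 h treatment, total RNA to cDNA, PCR, 6-FAM labelling, HpaI cut, capillary electrophoresis. Gain- or loss-of-signal fitted against DMSO.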

[17] = target: Hepatocyte nuclear factor 3-beta (Homo sapiens) (UniProt Q9Y261); assay: ATG_FoxA2_CIS: Attagene CIS-FACTORIAL HepG2 Assay for human Forkhead box A2 (FOXA2) (AID 2282942); conditions: HepG2 cis-reporter transcription factor activity, 24 h; actives raise or lower the signal
In short: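 24 h dosing of HepG2 bearing cis-reporter constructs; mRNA readout by RT-PCR/CE fluorescence; bidirectional fit, DMSO baseline.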

[18] = ATG_FoxO_CIS: Attagene CIS-FACTORIAL HepG2 Assay for human Forkhead box O (FoxO) (AID 2282943); conditions: HepG2 Attagene cis-reporter, FoxO element, mRNA; actives raise or lower the signal
In short: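 Human hepatoma HepG2 cells carry transiently introduced reporter transcription units controlled by cis promoter elements. Chemical treatment lasted 24 h, and mRNA signal was compared with DMSO.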

[19] = ATG_GATA_CIS: Attagene CIS-FACTORIAL HepG2 Assay for human GATA Binding Protein (AID 2282944); conditions: HepG2 GATA cis-element reporter, Attagene multiplex mRNA; actives raise or lower the signal
In short: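 DMSO serves as negative control and baseline for bidirectional fitting of reporter mRNA changes. HepG2 cells bearing transiently transfected cis-promoter reporters were exposed 24 h; transcripts detected via RT-PCR and capillary electrophoresis.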

[20] = ATG_AP_2_CIS: Attagene CIS-FACTORIAL HepG2 Assay for human Activator Protein 2 (AP-2) (AID 2282932); conditions: HepG2 AP-2 cis-reporter, Attagene transcription factor profiling; actives raise or lower the signal
In short: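 Endogenous transcription factor activity is reported through transfected multiplex reporter constructs in HepG2, after 24 h of compound exposure. Transcripts were quantified by RT-PCR and capillary electrophoresis of fluorescent fragments. Bidirectional fit against DMSO.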

Measured: AC50

Transcription factor E2F1 (Homo sapiens), sequence (Q01094 whole entry, looked up): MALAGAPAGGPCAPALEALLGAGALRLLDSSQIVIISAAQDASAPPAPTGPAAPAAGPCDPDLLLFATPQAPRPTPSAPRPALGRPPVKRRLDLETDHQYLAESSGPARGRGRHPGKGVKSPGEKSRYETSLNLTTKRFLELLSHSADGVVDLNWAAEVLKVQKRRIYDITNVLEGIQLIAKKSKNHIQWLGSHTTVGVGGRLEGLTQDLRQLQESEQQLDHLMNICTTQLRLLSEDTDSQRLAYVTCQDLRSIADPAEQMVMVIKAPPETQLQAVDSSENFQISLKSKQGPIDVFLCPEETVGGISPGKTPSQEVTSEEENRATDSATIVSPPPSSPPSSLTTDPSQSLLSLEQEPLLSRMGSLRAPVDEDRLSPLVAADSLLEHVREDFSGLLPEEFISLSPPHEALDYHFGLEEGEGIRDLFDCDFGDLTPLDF
CCAAT/enhancer-binding protein beta (Homo sapiens), sequence (P17676 whole entry, looked up): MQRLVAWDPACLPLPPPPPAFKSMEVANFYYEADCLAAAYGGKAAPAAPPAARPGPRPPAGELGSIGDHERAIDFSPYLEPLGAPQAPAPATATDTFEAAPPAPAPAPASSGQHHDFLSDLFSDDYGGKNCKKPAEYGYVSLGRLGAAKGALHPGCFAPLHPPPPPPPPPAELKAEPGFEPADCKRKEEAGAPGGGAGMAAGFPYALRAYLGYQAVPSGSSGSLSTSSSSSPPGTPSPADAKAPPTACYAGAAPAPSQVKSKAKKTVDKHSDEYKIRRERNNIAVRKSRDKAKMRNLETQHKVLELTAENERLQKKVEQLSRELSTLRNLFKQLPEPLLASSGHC
Hepatocyte nuclear factor 3-beta (Homo sapiens), sequence (Q9Y261 whole entry, looked up): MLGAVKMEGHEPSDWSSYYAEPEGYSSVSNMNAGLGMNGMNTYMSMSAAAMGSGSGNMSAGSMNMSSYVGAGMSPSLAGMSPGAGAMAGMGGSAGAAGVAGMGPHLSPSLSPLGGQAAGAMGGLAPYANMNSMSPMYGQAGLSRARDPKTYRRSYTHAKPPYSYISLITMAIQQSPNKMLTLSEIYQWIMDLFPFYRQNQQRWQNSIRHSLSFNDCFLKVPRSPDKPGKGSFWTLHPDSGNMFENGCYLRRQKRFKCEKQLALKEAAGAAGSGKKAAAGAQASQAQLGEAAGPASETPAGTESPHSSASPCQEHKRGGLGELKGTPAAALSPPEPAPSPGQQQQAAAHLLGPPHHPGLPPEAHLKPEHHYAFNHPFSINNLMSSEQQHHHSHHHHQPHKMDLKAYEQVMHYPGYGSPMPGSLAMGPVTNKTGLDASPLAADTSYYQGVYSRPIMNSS
Retinoic acid receptor alpha (Homo sapiens), sequence (P10276 whole entry, looked up): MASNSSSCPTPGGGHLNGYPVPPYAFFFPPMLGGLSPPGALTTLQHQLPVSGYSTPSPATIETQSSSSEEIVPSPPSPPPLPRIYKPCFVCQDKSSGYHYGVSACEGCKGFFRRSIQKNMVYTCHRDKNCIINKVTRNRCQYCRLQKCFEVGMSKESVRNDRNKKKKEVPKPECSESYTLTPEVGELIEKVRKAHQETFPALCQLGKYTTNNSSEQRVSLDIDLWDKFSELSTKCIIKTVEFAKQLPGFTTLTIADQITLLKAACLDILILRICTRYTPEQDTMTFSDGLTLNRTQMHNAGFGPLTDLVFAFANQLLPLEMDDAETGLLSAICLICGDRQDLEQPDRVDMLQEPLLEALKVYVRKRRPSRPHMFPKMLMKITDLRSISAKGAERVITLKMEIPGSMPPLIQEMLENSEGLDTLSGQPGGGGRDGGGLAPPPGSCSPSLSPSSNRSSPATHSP
Aryl hydrocarbon receptor (Homo sapiens), sequence (P35869 whole entry, looked up): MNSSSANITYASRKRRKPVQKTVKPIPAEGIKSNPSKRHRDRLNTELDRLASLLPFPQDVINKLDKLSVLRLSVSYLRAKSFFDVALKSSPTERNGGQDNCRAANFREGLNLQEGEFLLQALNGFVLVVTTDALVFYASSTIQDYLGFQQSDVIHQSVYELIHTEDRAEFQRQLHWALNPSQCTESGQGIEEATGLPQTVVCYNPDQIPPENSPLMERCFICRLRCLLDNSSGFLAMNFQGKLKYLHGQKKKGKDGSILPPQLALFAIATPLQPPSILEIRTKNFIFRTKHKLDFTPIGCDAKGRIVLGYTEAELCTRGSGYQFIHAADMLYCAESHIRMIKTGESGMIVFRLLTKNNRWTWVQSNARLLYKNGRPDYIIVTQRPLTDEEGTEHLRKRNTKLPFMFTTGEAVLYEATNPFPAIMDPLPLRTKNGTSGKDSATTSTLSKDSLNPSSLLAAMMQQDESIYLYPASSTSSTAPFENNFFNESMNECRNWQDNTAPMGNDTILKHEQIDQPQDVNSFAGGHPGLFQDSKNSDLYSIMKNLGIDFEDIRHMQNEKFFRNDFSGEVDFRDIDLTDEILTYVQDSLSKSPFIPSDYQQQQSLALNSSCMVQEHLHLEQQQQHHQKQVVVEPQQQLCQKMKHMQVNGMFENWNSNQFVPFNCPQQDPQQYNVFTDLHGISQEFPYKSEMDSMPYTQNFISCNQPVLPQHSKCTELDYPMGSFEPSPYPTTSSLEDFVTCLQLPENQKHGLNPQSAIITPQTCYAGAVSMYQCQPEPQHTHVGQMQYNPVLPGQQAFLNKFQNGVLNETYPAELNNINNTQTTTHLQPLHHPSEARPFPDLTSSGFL

CCCCOCC(C)O (stereo unspecified)
active: [1] 0.129 µM
not listed: [20]
inactive: all other assays above

c1ccc(-c2nc3ccccc3[nH]2)cc1
not listed: [20]
inactive: all other assays above

CC(=O)/C=C/C1C(C)=CCCC1(C)C (stereo unspecified)
active: [15] 44.7 µM
not listed: [9] | [14] | [17]
inactive: all other assays above

C=Cc1cccc(C)c1
active: [7] 31.9 µM
not listed: [5] | [16]
inactive: all other assays above

CCC(C)C(=O)OCCc1ccccc1 (stereo unspecified)
active: [1] 1.68 µM
not listed: [5]
inactive: all other assays above

CCCCC(=O)O
not listed: [5]
inactive: all other assays above

O=C(O)c1cc(O)c2ccccc2c1O
active: [3] 5.04 µM | [6] 0.0305 µM | [9] 22.8 µM | [10] 59.1 µM | [11] 8.86 µM | [16] 57.9 µM | [18] 52 µM
not listed: [5] | [15]
inactive: all other assays above

CCN1CCCC1=O
not listed: [15] | [19] | [20]
inactive: all other assays above
